Laboratory results as given in PubChem BioAssay (NCATS).
Results filed as inconclusive are left out. Active and inactive are the calls of the source. Unless noted, the call rests on the fitted dose curve; in most records, active means well fitted curve in the direction sought with a large enough effect; inconclusive means small, poorly fitted or top-dose-only effect, or another doubt; inactive means no such curve, though single readings can be large; an effect the other way counts as inactive or inconclusive.

Columns and labels:
[1] = qHTS drug screen for cell cycle checkpoint inhibitors in PARPi-resistant BRCA-mutant ovarian cancer cell lines. (AID 1963452; calls by dose curve); conditions: PEO1/OlaR viability, CellTiter-Glo luminescence, 96 h, stronger effect = lower value
Method in brief: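 PEO1, PEO4 and PEO1/OlaR ovarian cancer cells, 600 per well, exposed 96 h at 37C to a dilution series. Viability read by CellTiter-Glo luminescence, normalized to DMSO and empty wells; activity summarized as Z-AUC.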

[2] = qHTS profiling for inhibitors of Plasmodium falciparum proliferation (AID 504749); further: nearly all actives have a fitted effect of over 60% in size; further: potency means the concentration at half of the fitted maximal effect;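 on activity, negative = inhibition: 0% = DMSO vehicle and full inhibition = artemisinin control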; conditions: P. falciparum in erythrocytes, SYBR Green DNA, 72 h, at 28.7 µM (top of the series)
Method in brief: (§1)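 Readout was DNA-dye fluorescence from lysed cultures, ex 485/em 535 nm. Parasitized red cells had grown 72 h with compound; data scaled between 0.29 uM artemisinin and DMSO wells and corrected using vehicle-only plates.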

3D7 = test: as above; conditions: P. falciparum in erythrocytes, SYBR Green DNA, 72 h; series mostly up to 28.7 µM
Method in brief: as §1

7G8 = test: as above; conditions: P. falciparum in erythrocytes, SYBR Green DNA, 72 h; series mostly up to 28.7 µM
Method in brief: as §1

AA1029 = test: as above; conditions: P. falciparum in erythrocytes, SYBR Green DNA, 72 h; series mostly up to 28.7 µM
Method in brief: as §1

AS120 = test: as above; conditions: P. falciparum in erythrocytes, SYBR Green DNA, 72 h; series mostly up to 28.7 µM
Method in brief: as §1

ATS189 = test: as above; conditions: P. falciparum in erythrocytes, SYBR Green DNA, 72 h; series mostly up to 28.7 µM
Method in brief: as §1

ATS95 = test: as above; conditions: P. falciparum in erythrocytes, SYBR Green DNA, 72 h; series mostly up to 28.7 µM
Method in brief: as §1

C2A = test: as above; conditions: P. falciparum in erythrocytes, SYBR Green DNA, 72 h; series mostly up to 28.7 µM
Method in brief: as §1

CP185 = test: as above; conditions: P. falciparum in erythrocytes, SYBR Green DNA, 72 h; series mostly up to 28.7 µM
Method in brief: as §1

CP191 = test: as above; conditions: P. falciparum in erythrocytes, SYBR Green DNA, 72 h; series mostly up to 28.7 µM
Method in brief: as §1

CP192 = test: as above; conditions: P. falciparum in erythrocytes, SYBR Green DNA, 72 h; series mostly up to 28.7 µM
Method in brief: as §1

CP194 = test: as above; conditions: P. falciparum in erythrocytes, SYBR Green DNA, 72 h; series mostly up to 28.7 µM
Method in brief: as §1

CP201 = test: as above; conditions: P. falciparum in erythrocytes, SYBR Green DNA, 72 h; series mostly up to 28.7 µM
Method in brief: as §1

CP203 = test: as above; conditions: P. falciparum in erythrocytes, SYBR Green DNA, 72 h; series mostly up to 28.7 µM
Method in brief: as §1

CP211 = test: as above; conditions: P. falciparum in erythrocytes, SYBR Green DNA, 72 h; series mostly up to 28.7 µM
Method in brief: as §1

[3] = Dual reporter qHTS for agonist of Pregnane X Receptor (hPXR) against the NCATS DSHEA and TCM libraries: Fluorescence readout (AID 1920058); conditions: PXR dual reporter cells; series mostly up to 40 µM; further: 0% is about no effect
Method in brief: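 Measures viability of the PXR reporter HepG2 line by protease-substrate fluorescence (405/540 nm), taken 1 h after CellTiter-Fluor addition. Substances are tested as concentration series over a ~24 h exposure, with rifampicin as agonist control.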

[4] = molecular target: Nuclear receptor subfamily 1 group I member 2 (Homo sapiens) (UniProt O75469); test: Dual reporter qHTS for antagonist of Pregnane X Receptor (hPXR) against the NCATS DSHEA and TCM libraries: Luminescence Readout (AID 1920060); conditions: hPXR dual reporter cells, luciferase luminescence, antagonist mode; series mostly up to 40 µM; further: 0% is about no effect
Method in brief: (§2)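 Rifampicin-stimulated (2 uM final) hPXR-luciferase HepG2 cells were treated for 24 h with DSNP/TCM substances. Viability came from CellTiter-Fluor fluorescence, reporter activity from ONE-Glo luminescence.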

[5] = Dual reporter qHTS for antagonist of Pregnane X Receptor (hPXR) against the NCATS DSHEA and TCM libraries: Fluorescence Readout (AID 1920061); conditions: PXR dual reporter cells, antagonist mode; series mostly up to 40 µM; further: 0% is about no effect
Method in brief: as §2

[6] = molecular target: Nuclear receptor subfamily 1 group I member 2 (Homo sapiens) (UniProt O75469); test: Dual reporter qHTS for agonist of Pregnane X Receptor (hPXR) against the NCATS DSHEA and TCM libraries: Luminescence readout (AID 1920059); conditions: hPXR dual reporter cells, luciferase luminescence agonist; series mostly up to 40 µM; further: 0% is about no effect
Method in brief: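 hPXR-Luc HepG2 cells, 2000/well in 5% charcoal-stripped FBS medium, attached 5 h, then exposed 24 h at 37C to compounds. Viability by CellTiter-Fluor, then luciferase luminescence with ONE-Glo.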

[7] = measured here: PEO1 parental Z-AUC

Sequence of Nuclear receptor subfamily 1 group I member 2 (Homo sapiens) (O75469 whole entry, looked up): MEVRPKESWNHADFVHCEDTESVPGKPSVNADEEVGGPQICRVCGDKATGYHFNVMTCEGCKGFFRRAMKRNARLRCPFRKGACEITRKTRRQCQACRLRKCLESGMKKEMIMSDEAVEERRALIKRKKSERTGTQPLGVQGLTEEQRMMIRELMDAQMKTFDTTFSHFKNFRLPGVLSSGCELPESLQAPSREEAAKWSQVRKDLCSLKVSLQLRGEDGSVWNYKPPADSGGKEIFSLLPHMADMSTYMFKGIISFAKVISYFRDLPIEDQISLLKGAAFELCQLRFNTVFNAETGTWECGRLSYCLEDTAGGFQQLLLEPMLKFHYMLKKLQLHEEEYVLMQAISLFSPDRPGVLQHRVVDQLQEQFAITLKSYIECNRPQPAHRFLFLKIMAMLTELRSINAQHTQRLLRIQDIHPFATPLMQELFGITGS

C#C[C@]1(O)CC[C@H]2[C@@H]3CCc4cc(O)ccc4[C@H]3CC[C@@]21C
0.139: Z-AUC [1, 7]
0.344: Z-AUC ([1]; measured here: PEO4 Z-AUC)
inactive: Z-AUC [1] -0.519 | activity, negative = inhibition ([2]; parasite line A) 17.5% | activity, negative = inhibition ([2]; parasite line B) 5.92% | Potency (3D7) | Potency (7G8) | Potency (AA1029) | Potency (AS120) | Potency (ATS189) | Potency (ATS95) | Potency (C2A) | Potency (CP185) | Potency (CP191) | Potency (CP192) | Potency (CP194) | Potency (CP201) | Potency (CP203) | Potency (CP211)

COc1cc(/C=C/C(=O)CC(=O)/C=C/c2ccc(O)c(OC)c2)ccc1O
-0.396: Z-AUC [1, 7]
inactive: Z-AUC [1] -0.374
-0.434: Z-AUC ([1]; measured here: PEO4 Z-AUC)
active: Potency (3D7) 10 µM | Potency (7G8) 11.2 µM | Potency (C2A) 10 µM

C[S+](CC[C@H](N)C(=O)O)C[C@H]1O[C@@H](n2cnc3c(N)ncnc32)[C@H](O)[C@@H]1O (stereo partly specified)
inactive: outcome [3] | outcome [4] | outcome [5] | Potency (3D7) | Potency (7G8) | Potency (AS120) | Potency (C2A) | Potency (CP192) | Potency (CP194) | Potency (CP201) | Potency (CP211)

O=C1NC(=O)/C(=C/c2ccc(-c3ccc(F)cc3O)o2)S1
-0.562: Z-AUC [1, 7]
-0.191: Z-AUC ([1]; measured here: PEO4 Z-AUC)
inactive: Z-AUC [1] -1.15

O=C(/C=C/c1ccc(O)cc1)c1ccc(O)cc1O
0.213: Z-AUC ([1]; measured here: PEO4 Z-AUC)
0.804: Z-AUC [1, 7]
inactive: Z-AUC [1] 0.396

CC1(C)S[C@@H]2[C@H](NC(=O)[C@H](NC(=O)N3CCN(S(C)(=O)=O)C3=O)c3ccccc3)C(=O)N2[C@H]1C(=O)O
inactive: activity, negative = inhibition ([2]; parasite line A) -8.81% | activity, negative = inhibition ([2]; parasite line B) -7.98% | Potency (3D7) | Potency (7G8) | Potency (AA1029) | Potency (AS120) | Potency (ATS189) | Potency (ATS95) | Potency (C2A) | Potency (CP185) | Potency (CP191) | Potency (CP192) | Potency (CP194) | Potency (CP201) | Potency (CP203) | Potency (CP211)

CCCCCCCCCCCCCCCCCC(=O)O
inactive: outcome [3] | outcome [6] | outcome [4] | outcome [5] | activity, negative = inhibition ([2]; parasite line A) -10.1% | activity, negative = inhibition ([2]; parasite line B) -2.97% | Potency (3D7) | Potency (7G8) | Potency (AA1029) | Potency (AS120) | Potency (ATS189) | Potency (ATS95) | Potency (C2A) | Potency (CP185) | Potency (CP191) | Potency (CP192) | Potency (CP194) | Potency (CP201)

C[N+]1(C)C2CC(OC(=O)[C@H](CO)c3ccccc3)CC1C1OC12 (stereo partly specified)
inactive: Z-AUC [1] 1.57
2.01: Z-AUC ([1]; measured here: PEO4 Z-AUC)
1.91: Z-AUC [1, 7]

N=c1ccn2c(n1)O[C@H]1[C@H](O)[C@@H](CO)O[C@H]12
inactive: Z-AUC [1] -1.72 | activity, negative = inhibition ([2]; parasite line A) 4.44% | activity, negative = inhibition ([2]; parasite line B) 4.16% | Potency (3D7) | Potency (7G8) | Potency (AA1029) | Potency (AS120) | Potency (ATS189) | Potency (ATS95) | Potency (C2A) | Potency (CP185) | Potency (CP191) | Potency (CP192) | Potency (CP194) | Potency (CP201) | Potency (CP203) | Potency (CP211)
0.152: Z-AUC ([1]; measured here: PEO4 Z-AUC)
-1.24: Z-AUC [1, 7]

CC[C@H]1OC(=O)[C@H](C)[C@@H](O[C@H]2C[C@@](C)(OC)[C@@H](O)[C@H](C)O2)[C@H](C)[C@@H](O[C@@H]2O[C@H](C)C[C@H](N(C)C)[C@H]2O)[C@](C)(O)C[C@@H](C)C(=O)[C@H](C)[C@@H](O)[C@]1(C)O
inactive: Z-AUC [1] 1.12
0.909: Z-AUC [1, 7]
1.27: Z-AUC ([1]; measured here: PEO4 Z-AUC)
